Assay outcomes from PubChem.
Shown are actives, neighbours in structure and some others; about 1.1% of the full set was active somewhere.
Giardia FBPA inh = blocks Giardia fructose-bisphosphate aldolase activity; A8B2U2; purified Giardia FBPA; Potency, µM (highest dose often 59.6 µM), without a hit: top-dose activity, negative = inhibition, hits mostly inhibitors; actives 0.71% (n = 290,000); AID 2451; note: % is set by controls: 0 for no effect and ±100 for the full control effect; nearly all actives have a fitted effect of over 55% in size
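Giardia FBPA (40 nM reagent) was preincubated 10 min at RT with compound (up to 57.5 uM final), then substrate plus GAPDH/TPI/NAD/arsenate coupling system with diaphorase/resazurin was added; resorufin fluorescence (525/598 nm) was read after 20 min.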
SARS PLpro yeast = blocks SARS-CoV papain-like protease in a yeast assay; S. cerevisiae expressing SARS-CoV PLpro, growth rescue; AID 485353; Potency, µM (doses to about 32.9 µM), inactives show at the highest dose activity, positive = growth rescue, usual class: activators; actives 0.19% (n = 330,000); calls by dose curve; note: 0% is about no effect; nearly all actives have a fitted effect of over 55% in size
AmpC detergent = inhibitors of E. coli AmpC beta-lactamase with detergent; AID 485294; actives 0.041% (n = 370,000); Potency, µM (highest dose often 114 µM), inactives show at the highest dose activity change, negative = inhibition, actives largely listed as inhibitors; AmpC hydrolysis of nitrocefin, absorbance 480 nm, 0.01% Triton;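 note: 0% = no-compound wells and -100% = no-enzyme wells; nearly all actives have a fitted effect of over 25% in size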
Target sequence (P00811 whole entry, looked up): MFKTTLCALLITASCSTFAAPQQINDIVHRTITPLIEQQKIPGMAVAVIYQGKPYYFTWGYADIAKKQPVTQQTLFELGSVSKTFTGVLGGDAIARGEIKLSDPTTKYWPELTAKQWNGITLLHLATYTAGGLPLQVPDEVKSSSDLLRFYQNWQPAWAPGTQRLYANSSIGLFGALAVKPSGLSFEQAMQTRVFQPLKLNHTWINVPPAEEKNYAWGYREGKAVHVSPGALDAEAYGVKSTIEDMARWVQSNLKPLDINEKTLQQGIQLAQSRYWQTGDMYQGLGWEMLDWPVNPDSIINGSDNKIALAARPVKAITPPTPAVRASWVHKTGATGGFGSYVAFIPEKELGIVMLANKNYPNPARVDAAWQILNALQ
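AmpC (5.3 nM in the dispensed reagent) in 20 mM phosphate pH 7.0 with 0.01% (detergent screen) or 0.0001% Triton X-100 was preincubated with compounds for 15 min at room temperature. Nitrocefin was then added from an 800 uM solution, and hydrolysis was followed at 480 nm.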
AmpC no deterg = AmpC beta-lactamase inhibition without detergent; AmpC nitrocefin hydrolysis, absorbance 480 nm, 0.0001% Triton; Potency, µM (highest dose often 57.1 µM), for the others: at the top dose activity change, negative = inhibition, usual class: inhibitors; actives 0.52% (n = 330,000); AID 485341;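 note: plate controls were no compound for no effect and no enzyme for full effect; nearly all actives have a fitted effect of over 20% in size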
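20 mM phosphate pH 7.0 + 0.01% (detergent screen) or 0.0001% Triton X-100; 5.3 nM AmpC reagent; cpd preinc 15 min RT; nitrocefin (800 uM stock) to start; A480 q20 s × 4 min; Activity was normalised to no-enzyme and no-compound control wells.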
An asterisk follows results filed as active; ? = inconclusive; / = not tested or not shown; ! = not confirmed by another sample; [ ] = remark or other dose. Unless noted, calls come from the whole dose curve; as a rule, active = well fitted curve in the direction sought with a large enough effect; inconclusive = small, poorly fitted or top-dose-only effect, or another doubt; inactive = no such curve, though single readings can be large; an effect the other way counts as inactive or inconclusive. Potency is the fitted concentration of half-maximal effect.

SMILES	Giardia FBPA inh	SARS PLpro yeast	AmpC detergent	AmpC no deterg
COC(=O)C1=C[C@@H](C(=O)OC)C2C3=C(C(=O)[C@@]2(C)NC(=O)c2ccccc2)[C@H](c2ccccc2)[C@@H]2C(=O)N(c4ccccc4)C(=O)[C@@H]2[C@@H]3C1 (some centres not stated)	-4%	/	/	/
Cc1cccc(C(=O)Oc2ccc(/C=N/NC(=O)c3ccccc3O)cc2)c1	-11%	12%	5%	-29%
CCOC(=O)c1ccc(NC(=O)CSc2nc3c(c(=O)n2-c2ccccc2OC)SCC3)cc1	-17%	0%	?	-22%
O=S(=O)(Oc1ccccc1/C=N/n1cnnc1)c1ccccc1	20µM*	0%	0%	0%
COc1cc(/C=C2\CC/C(=C\c3cc(OC)c(O)c(OC)c3)C2=O)cc(OC)c1O	1.6µM*	4%	?	39%
O=C(CN1C(=O)COc2ccc(S(=O)(=O)Nc3ccccc3)cc21)NCc1ccccc1Cl	/	/	21%	/
CCCN(CC1CC1)S(=O)(=O)c1ccc(S(N)(=O)=O)cc1	4%	2%	?	0.5µM*
Cc1csc2ncc(C(=O)N3CCCc4ccccc43)c(=O)n12	0%	2%	?	3.5µM*
CC(=O)Nc1ccc(NCC(O)COc2ccccc2)cc1 (configuration not stated)	-3%	7%	0%	-15%
COc1ccc(N2CC(C(=O)OCC(=O)c3ccccc3)CC2=O)cc1 (configuration not stated)	10%	-2%	?	14%
COc1ccc(Cc2nc(-c3ccc(-n4cccc4)cc3)no2)cc1OC	-6%	-7%	0%	8.9µM*
CC(C)(C)c1ccc(C(=O)NCC(c2cccnc2)N2CCc3ccccc3C2)cc1 (configuration not stated)	/	/	0%	/
CN(C)c1nc(N)nc(Nc2ccccc2C#N)n1	0%	-3%	0%	0.2µM*
CCOC(=O)COc1cc(-n2c(=S)[nH]c3ccccc3c2=O)c(Cl)cc1Cl	-11%	3%	?	18µM*
CS(=O)(=O)Nc1ccc(C(=O)Nc2ccccc2C(=O)N2CCCC2)cc1	7%	16µM*	4%	-9%
COC(=O)C#CC(=O)OC	3%	/	/	/
CC[C@H](C)N	-1%	/	/	/
COc1ccccc1NC1=C(Cl)C(=O)N(C2CCCCC2)C1=O	-2%	-38%	3%	14µM*
O=C(Nc1cccc(Cl)c1)OCC#CCCl	7.1µM*	/	/	/
Fc1ccc(-n2cc(-c3ccccc3)c3c(NN4CCOCC4)ncnc32)cc1	7%	-1%	?	233%
CCOc1ccc(-c2n[nH]c(C(=O)NN)c2C)cc1	5%	-25%	-12%	28µM*
COc1ccccc1N1CSC2=C(C#N)C(c3ccc(SC)cc3)CC(=O)N2C1 (configuration not stated)	5.6µM*	5%	?	-53%
CSCc1nnc(NC(=O)c2ccc(S(=O)(=O)N(CC(C)C)CC(C)C)cc2)o1	-19%	29%	1%	-17%
COCCn1c(=NC(=O)CSC(C)=O)sc2cc(F)ccc21	-18%	8%	-1%	-6%
CS(=O)(=O)c1ccc2nc(NC(=O)Nc3ccc(Cl)c(Cl)c3)sc2c1	-4%	15%	1%	-13%
SMILES	Giardia FBPA inh	SARS PLpro yeast	AmpC detergent	AmpC no deterg
O=C(Nc1ccc2oc(-c3cccnc3)nc2c1)c1ccc(-c2cccc(OC(F)(F)F)c2)o1	/	/	34%	/
FC(F)(F)c1cccc(NC(=S)Nc2cccc(NC(=S)Nc3cccc(C(F)(F)F)c3)n2)c1	-4%	0%	-1%	7.9µM*
CN1CCC(NC(=O)c2cccs2)CC1	-1%	9%	2%	8.9µM*
CN(CC(=O)Nc1ccccc1Br)C(=O)CCc1nc2ccccc2c(=O)[nH]1	/	-6%	?	-9%
COc1ccc(S(=O)(=O)CC(=O)c2cc3cc(Br)ccc3oc2=O)cc1	/	-6%	2%	28µM*
O=C(O)CN1C(=O)/C(=C\c2cc(Br)ccc2OCc2ccc([N+](=O)[O-])cc2)SC1=S	-6%	2%	-4%	20µM*
